Screening data: PubChem, National Center for Advancing Translational Sciences (NCATS)
TGFb SMAD3 inh = qHTS for Inhibitors of TGF-b | HepG2 CAGA-GFP TGF-b/SMAD3 reporter, GFP fluorescence, 18 h; TGF-beta stimulated, 500 pg/mL final | Potency, µM (doses to about 46.1 µM), for inactives: at the top dose activity, negative = inhibition, most hits filed as inhibitors | hit rate 1.2% among 410,000; note: potency is the fitted concentration of half-maximal effect; % is set by controls: 0 for no effect and ±100 for the full control effect; nearly all actives have a fitted effect of over 65% in size
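TGF-beta reporter screen: HEPG2 CAGA-GFP, 1% FBS, 500 pg/mL TGF-beta final, 18 h; per-cell GFP summed per well; curves fitted and categorized by class.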
DT40 TDP1 no CPT = qHTS for Inhibitors of human tyrosyl-DNA phosphodiesterase 1 (TDP1): qHTS in cells in absence of CPT. hit rate 15% among 420,000. Potency, µM (highest dose often 46.2 µM), inactives show at the top dose activity change, negative = growth inhibition, usual class: inhibitors. DT40 Tdp1-/- hTDP1 cells, no CPT, ATP luminescence, 48 h. AID 686978, 2013; note: potency is the fitted concentration of half-maximal effect; % is set by controls: 0 for no effect and ±100 for the full control effect; nearly all actives have a fitted effect of over 55% in size
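Luminescent ATP content (CellTiter-Glo) served as the growth readout. Knockout chicken DT40 cells expressing human TDP1 were exposed to compounds without camptothecin for a minimum 48 hr at 37 °C.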
HepG2 viability = qHTS for Inhibitors of TGF-b: Cytotox Counterscreen. HepG2 CAGA-GFP viability, ATP luminescence, 18 h. Potency, µM (top dose mostly 46.1 µM), inactives show at the top dose activity change, negative = cytotoxicity, most hits filed as cytotoxic. hit rate 0.76% among 410,000. AID 588856, 2011; note: potency is the fitted concentration of half-maximal effect
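HepG2 CAGA-GFP cells (1000/well, DMEM with 1% FBS) received compound, then TGF-beta at 500 pg/mL final, and were incubated 18 hours at 37 degrees C. Viability was read by CellTiter-Glo luminescence. Media-only wells were set as complete cell-killing and DMSO as no toxicity.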
TDP1 cell CPT = qHTS for Inhibitors of human tyrosyl-DNA phosphodiesterase 1 (TDP1): qHTS in cells in presence of CPT; chicken DT40 Tdp1-/-;hTDP1 cells + 20 nM CPT, ATP luminescence, 48 h; Potency, µM (highest dose often 46.2 µM), without a hit: at the highest dose activity change, negative = growth inhibition, most hits filed as inhibitors; hit rate 12% among 420,000; note: potency is the fitted concentration of half-maximal effect; % is set by controls: 0 for no effect and ±100 for the full control effect; nearly all actives have a fitted effect of over 55% in size
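Chicken DT40 Tdp1-/- cells complemented with human TDP1, 400 cells/well, exposed to compounds plus 20 nM camptothecin for at least 48 h at 37 C; viability read as ATP content by CellTiter-Glo luminescence.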
TDP1 block = qHTS Assay for Inhibitors of Tyrosyl-DNA Phosphodiesterase (TDP1) | Tyrosyl-DNA phosphodiesterase 1 (Homo sapiens), Q9NUW8 | recombinant TDP1, AlphaScreen DNA substrate cleavage | Potency, µM (top dose mostly 130 µM), for the others: top-dose activity change, negative = inhibition, most hits filed as inhibitors | hit rate 0.28% among 350,000 | AID 485290, 2010; note: potency is the fitted concentration of half-maximal effect; % is set by controls: 0 for no effect and ±100 for the full control effect; nearly all actives have a fitted effect of over 40% in size
Target sequence (Q9NUW8 whole entry, looked up): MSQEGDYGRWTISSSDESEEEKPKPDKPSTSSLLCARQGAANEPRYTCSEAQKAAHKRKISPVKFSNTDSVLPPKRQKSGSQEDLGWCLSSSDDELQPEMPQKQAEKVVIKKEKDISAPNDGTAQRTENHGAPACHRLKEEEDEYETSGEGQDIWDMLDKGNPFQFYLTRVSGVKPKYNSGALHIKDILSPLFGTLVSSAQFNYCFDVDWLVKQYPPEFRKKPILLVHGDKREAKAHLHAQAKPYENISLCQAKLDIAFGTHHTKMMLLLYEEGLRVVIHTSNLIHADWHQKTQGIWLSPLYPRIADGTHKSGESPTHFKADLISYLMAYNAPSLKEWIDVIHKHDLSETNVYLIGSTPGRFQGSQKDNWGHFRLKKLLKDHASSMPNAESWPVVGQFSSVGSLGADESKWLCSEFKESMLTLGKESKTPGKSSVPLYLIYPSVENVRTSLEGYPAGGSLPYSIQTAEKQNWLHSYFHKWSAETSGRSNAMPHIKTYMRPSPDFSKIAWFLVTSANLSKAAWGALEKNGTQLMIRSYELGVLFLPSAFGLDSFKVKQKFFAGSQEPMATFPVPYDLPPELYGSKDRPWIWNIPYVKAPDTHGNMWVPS
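Recombinant E. coli-expressed Tdp1 (1 nM) preincubated with compound 15 min at RT, then 5'-biotin/3'-phosphotyrosine-FITC DNA substrate (15 nM) added for 5 min. AlphaScreen beads (10 ug/ml) added, 10 min RT; tyrosine-FITC cleavage read as signal loss.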
IL-1B inflam inh = qHTS for Inhibitors of Inflammasome Signaling: IL-1-beta AlphaLISA Primary Screen; THP-1 LPS/ATP IL-1B secretion, AlphaLISA, 16 h; active compounds read low; activity change, % at 57.5 µM; hit rate 4.7% among 360,000; AID 743279, 2014; in the data active = activity change below about -50%; inconclusive = mostly about -30% to -49%; note: % is set by controls: 0 for no effect and ±100 for the full control effect
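Secreted IL-1B measured by AlphaLISA bead assay after 16 h compound exposure of THP-1 cells; compounds (final up to 57.5 uM) added 1 h before LPS (250 ng/mL) and ATP (1.25 mM) stimulation; lower signal means less secretion.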
* marks the source's active call; other numbers are inactive results; i = inactive; ? = inconclusive; · = no result shown; [ ] = another dose, or the depositor's remark. Shown are actives, neighbours in structure and some others; about 19% of the full set was active somewhere. Unless noted, calls come from the whole dose curve; as a rule, active = well fitted curve in the direction sought with a large enough effect; inconclusive = small, poorly fitted or top-dose-only effect, or another doubt; inactive = no such curve, though single readings can be large; an effect the other way counts as inactive or inconclusive.

SMILES	TGFb SMAD3 inh	DT40 TDP1 no CPT	HepG2 viability	TDP1 cell CPT	TDP1 block	IL-1B inflam inh
COc1cc(/C=N/n2nnnc2Nc2ccccc2)cc(OC)c1OC	-4%	18µM*	-3%	15µM*	5%	?
COc1ccc(CNCC(=O)Nc2ccccc2-n2cccc2)cc1	-23%	6.5µM*	-12%	8.2µM*	7%	11
Nc1c(C(=O)NCCc2ccccc2)nnn1CC(=O)Nc1ccc(Cl)cc1	-2%	-7%	0%	4%	-6%	·
CCNC(=O)Cc1ccc(NS(=O)(=O)c2ccc(F)cc2)cc1	4%	22%	-3%	-12%	6%	-9
CCCSc1ncc(Cl)c(C(=O)N2CCN(c3ccc(OC)cc3)CC2)n1	·	?	-10%	?	11%	·
Cc1ccccc1C(=O)NC1(C(F)(F)F)C(=O)Nc2c1c(=O)[nH]c(=O)n2-c1ccc(F)cc1 (stereo not drawn)	20%	?	7%	-20%	-1%	·
Cc1c(C(=O)NCc2ccccc2Cl)sc2nc[nH]c(=O)c12	0%	-26%	-1%	-24%	1%	·
Cc1cc(C(=O)N/N=C/c2ccc[nH]2)no1	0%	18µM*	-4%	?	2%	-8
CCOc1ccc(OCC)c(NC(=O)CCC(=O)N2CCOc3ccccc32)c1	1%	26µM*	-1%	26µM*	11%	·
Cc1cc2cc(CNC(=S)NCc3ccccc3)ccc2n1C	?	-28%	-34%	0%	7%	-11
CC(C)(C)c1ccc(S(=O)(=O)N2CCN(CC(O)CN3CCOCC3)CC2)cc1 (stereo not drawn)	9%	-16%	-1%	1%	-1%	-15
Cc1ccc(N(Cc2ccccc2)C(=O)c2cc(S(=O)(=O)N3CCOCC3)ccc2N2CCCC2)cc1	?	21µM*	-22%	21µM*	·	-5
O=S(=O)(/N=C(/Sc1ccc(Cl)cc1)c1ccccc1)c1ccccc1	3%	14µM*	3%	10µM*	?	·
O=C(NCCS(=O)(=O)N1CCN(c2ccccc2F)CC1)c1cc(=O)c2ccccc2o1	9%	?	0%	-25%	0%	13
CCOc1ccc(Oc2ccc(S(=O)(=O)N3CCOCC3)cc2NC(=O)C2=COCCO2)cc1	1%	23µM*	5%	?	·	-3
Cc1cc(Br)ccc1NC(=O)c1cc2c(=O)n(C)c3cc(Cl)ccc3c2s1	4%	?	-11%	?	2%	·
CCN(CC)c1ccc(S(=O)(=O)N2CCOCC2)cc1NC(=O)COC(=O)/C=C/c1ccccc1	-19%	?	-9%	18µM*	·	2
Cc1ccccc1OCc1nc2ccccc2n1Cc1ccccc1Cl	?	10µM*	-41%	?	·	·
COc1ccc([C@H]2CC(=O)C=C(c3ccc(Cl)c(C(F)(F)F)c3)C2)cc1OC	?	?	-38%	?	4%	-56*
COc1ccc(-n2c(=S)[nH]c3cc(C(=O)Nc4ccc(F)cc4)ccc3c2=O)c(OC)c1	-21%	?	-5%	16µM*	3%	?
CC(=O)c1ccc(-c2cc(F)cc3c2OC(CNC(=O)c2ccc[n+]([O-])c2)C3)s1 (stereo not drawn)	·	-10%	·	1%	·	·
COc1cc(C(=O)NNC(=O)COc2ccc(Cl)cc2)ccc1OCC(=O)N1CCOCC1	-25%	-22%	-4%	-29%	-3%	11
COc1ccccc1/C=N/NS(=O)(=O)c1ccccc1	-2%	-29%	-2%	-19%	·	23
Nc1nnc(CC(=O)N/N=C/c2ccc(-c3ccccc3)o2)s1	8%	2%	1%	-6%	5%	0
CCOc1ccc(OCC)c(NC(=O)CCc2nc3cccnc3n2-c2ccccc2)c1	1%	?	-30%	21µM*	6%	·
SMILES	TGFb SMAD3 inh	DT40 TDP1 no CPT	HepG2 viability	TDP1 cell CPT	TDP1 block	IL-1B inflam inh
O=C1CN(C(=O)Cc2ccc(F)cc2)C(c2ccccc2)c2cc(Br)ccc2N1 (stereo not drawn)	-4%	?	-35%	?	9%	·
Cc1ccc(-n2ncc3c2CC(C)(C)CC3NC(=O)c2ccncc2)cc1 (stereo not drawn)	-2%	?	-2%	-20%	1%	i
Cc1ccc(CCNC(=O)Cn2c(-c3cccs3)cc3ccccc32)cc1	1%	?	-16%	?	-4%	·
COc1cccc(-c2cnc3c(NC(C)=O)cc(-c4ccccc4OC)cn23)c1	-23%	16µM*	-24%	18µM*	·	0
CC(C)c1nnc(NC(=O)CCS(=O)(=O)c2ccccc2)s1	-30%	?	41%	16µM*	·	-105*
CN(C)CCCN(C(=O)c1ccc(S(=O)(=O)N2CCCCCC2)cc1)c1nc2c(F)cccc2s1	-23%	-26%	-23%	?	5%	-6
COC(=O)c1ccc2nc(C3CCCCC3)c(Cc3ccccc3C(F)(F)F)n2c1	22µM*	?	-105%	?	·	-17
CCCS(=O)(=O)NCc1ccc2c(c1)cc(C)n2C	6%	-24%	-4%	-24%	4%	-69*
Cc1cc(Nc2ccccc2C(=O)O)ccc1Cl	·	-24%	·	-9%	·	·
CCn1nc(C(=O)NCCc2ccc3c(c2)OCCO3)c2ccccc2c1=O	36%	?	-27%	-19%	0%	40
O=C(CSc1nnnn1-c1ccc(F)cc1)c1ccc(O)c(O)c1	-12%	?	-17%	18µM*	8%	37
CCn1c(=O)cc(OCC(=O)N2CCN(c3ccc(C)cc3)C(C)C2)c2ccccc21 (stereo not drawn)	?	6.5µM*	-41%	7.3µM*	6%	·
COc1ccc(O)c(C2=Nc3ccccc3N=C(c3ccccc3)C2)c1	1%	18µM*	16%	23µM*	6%	17
O=C1C=CC(=O)C(CNc2ccc(C(=O)OCc3ccccc3)cc2)=C1	0%	4.1µM*	-47%	5.8µM*	·	-100*
O=C1C2CCCN2C(=S)N1c1cc(Cl)ccc1Cl (stereo not drawn)	2%	2%	2%	-10%	2%	-66*
O=C(CCS(=O)(=O)c1ccccc1)N(CCCN1CCOCC1)c1nc2ccc(F)cc2s1	?	3.7µM*	13µM*	2.6µM*	-9%	-82*
O=Cc1ccc(N2CCOCC2)cc1	19%	-3%	1%	10%	·	·
